Hits are enriched below; roughly 1.2% of the tested compounds scored in any of these assays.
RGS7-Gao: human RGS7-Galphao interaction regulation. P09471. Multiplexed bead flow cytometry, RGS7-Galphao binding; actives lie on both sides. binding response (% of control), % at 10 µM. 220,000 compounds, 0.35% hits. AID 1439; in the data active means binding response below about 49% or above about 150%; inconclusive means no clear call, values can overlap the other calls; inactive means in between;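 further: fluorescent Galphao held in activated GDP-AlF4 state binding bead-coupled RGS7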
Target sequence (P09471 whole entry, looked up): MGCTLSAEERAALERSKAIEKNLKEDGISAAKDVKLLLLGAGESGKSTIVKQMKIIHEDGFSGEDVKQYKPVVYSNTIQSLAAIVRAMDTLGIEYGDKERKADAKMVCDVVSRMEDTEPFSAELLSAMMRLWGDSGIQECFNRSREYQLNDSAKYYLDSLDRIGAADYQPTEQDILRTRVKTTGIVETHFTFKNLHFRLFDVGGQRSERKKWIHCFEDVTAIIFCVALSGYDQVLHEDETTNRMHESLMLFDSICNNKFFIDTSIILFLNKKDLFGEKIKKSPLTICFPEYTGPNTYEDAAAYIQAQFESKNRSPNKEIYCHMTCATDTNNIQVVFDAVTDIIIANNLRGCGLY
RGS4-Gao reg: human RGS4-Galphao interaction regulation; Multiplexed bead flow cytometry, RGS4-Galphao binding; actives lie on both sides; 220,000 compounds, 0.33% hits; P09471; binding response (% of control), % at 10 µM; in the data active means binding response below about 49% or above about 150%; inactive means in between;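 further: fluorescent Galphao activated with aluminum fluoride binding bead-coupled RGS4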
RGS8-Gao reg: modulates binding of RGS8 to human Galphao; P09471; multiplexed bead flow cytometry; actives lie on both sides; 220,000 compounds, 0.34% hits; response (percent of control binding), % at 10 µM; in the data active means response below about 60% or above about 140%; inactive means in between;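 further: Galphao activated as the GDP aluminium fluoride complex binding bead-coupled RGS8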
GSH fluor: compound fluoresces at 488/530 nm on GSH beads; GSH beads flow cytometry, compound fluorescence 488/530 nm; active compounds read high; fluorescence (KMESF) at 10 µM; 190,000 compounds, 0.25% hits; AID 1776; in the data active means fluorescence above about 89;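 further: glutathione beads carrying GST-tagged Bcl family fusion proteins plus one bare bead set; values are compound well signal with DMSO vehicle wells as background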
Avidin bead fluor: avidin bead compound fluorescence profile | Avidin beads, compound fluorescence 488/530 nm, flow cytometry; active compounds read high | fluorescence (KMESF) at 10 µM | 220,000 compounds, 0.38% hits; in the data active means fluorescence above about 47
RGS16-Gao HTS: modulates binding between human RGS16 and Galphao. AID 1441. O15492+P09471. bead-based flow cytometry RGS16-Galphao binding, fluorescence; actives lie on both sides. 220,000 compounds, 0.38% hits. binding response (% of control), % at 10 µM;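 further: Galphao activated by GDP with aluminum fluoride before binding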
RGS-Gao: modulates binding between human RGS4 and Galphao; multiplexed bead flow cytometry, RGS–Galpha-o binding; RGS4–Galpha-o binding response, % at 10 µM; shares compounds with RGS16-Gao HTS; AID 1504; 1,600 compounds, 99% hits;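 further: fluorescently labeled Galpha-o bound to GDP with aluminium fluoride binding biotinylated RGS beads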
Avidin counter: interferes with biotinylated probe binding to avidin beads; inhibition, % at 10 µM; streptavidin beads, fluorescein-biotin binding, flow cytometry; 1,700 tested, under 10 active; shares compounds with RGS16-Gao HTS;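 active means inhibition above 50%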;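 further: median green fluorescence of gated singlet beads compared with DMSO control wells; 0% = DMSO wells and 100% = complete loss of bead fluorescence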
RGS8-Gao single: confirmation of regulators of human RGS8-Galphao interaction; bead-based flow cytometry RGS8-Galphao binding, fluorescence; actives lie on both sides; shares compounds with RGS16-Gao HTS; 1,700 compounds, 3% hits; binding response (% of control), % at 10 µM; in the data active means binding response below about 72% or above about 130%; inactive means in between;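 further: Galphao activated as GDP AlF4 complex before binding bead RGS8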
RGS7-Gao single: RGS7-Galphao interaction regulation, single point confirmation; shares compounds with RGS16-Gao HTS; bead-based flow cytometry RGS7-Galphao binding; actives lie on both sides; response (percent of control binding), % at 10 µM; 1,700 compounds, 7.8% hits; AID 1837; in the data active means response below about 75% or above about 130%; inactive means in between;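 further: fluorescent Galphao activated with GDP and aluminum fluoride binding bead-coupled RGS7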
RGS16-Gao single: RGS16-Galphao interaction regulation, single point confirmation | shares compounds with RGS16-Gao HTS | bead-based flow cytometry, RGS16-Galphao binding; actives lie on both sides | response (% of control binding), % at 10 µM | 1,700 compounds, 4% hits; in the data active means response below about 74% or above about 130%; inactive means in between;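 further: Galphao activated as the GDP aluminium fluoride complex binding bead-coupled RGS16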
RGS4-Gao confirm: confirmation of regulators of human RGS4-Galphao interaction. shares compounds with RGS16-Gao HTS. RGS4-Galphao binding, multiplexed bead flow cytometry; actives lie on both sides. binding response (% of control), % at 10 µM. 1,700 compounds, 4% hits; in the data active means binding response below about 74% or above about 130%; inactive means in between
RGS19-Gao conf: RGS19-Galphao interaction regulation, single point confirmation; shares compounds with RGS16-Gao HTS; AID 1841; bead-based flow cytometry RGS19-Galphao binding; actives lie on both sides; 1,700 compounds, 5% hits; response (percent of control binding), % at 10 µM; in the data active means response below about 50% or above about 160%; inactive means in between;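 further: 100% = no compound control and 0% = blank background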
Target sequence (P09471 whole entry, looked up): as above
Target sequence (P49795 whole entry, looked up): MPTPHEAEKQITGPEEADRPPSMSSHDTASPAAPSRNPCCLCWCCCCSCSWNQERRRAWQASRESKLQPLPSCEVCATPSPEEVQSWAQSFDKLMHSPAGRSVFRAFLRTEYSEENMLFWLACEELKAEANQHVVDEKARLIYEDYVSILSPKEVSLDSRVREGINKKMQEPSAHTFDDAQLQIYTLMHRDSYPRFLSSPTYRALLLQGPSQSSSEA
* marks the source's active call; other numbers are inactive results; i = inactive; ? = inconclusive; . = no result shown; [ ] = remark or other dose. Unless noted, how the calls were made is not given here.

SMILES | RGS7-Gao | RGS4-Gao reg | RGS8-Gao reg | GSH fluor | Avidin bead fluor | RGS16-Gao HTS | RGS-Gao | Avidin counter | RGS8-Gao single | RGS7-Gao single | RGS16-Gao single | RGS4-Gao confirm | RGS19-Gao conf
O=S1(=O)CC2N=C(N(Cc3c(F)cccc3Cl)c3ccccc3F)SC2C1 (stereo not drawn) | 12* | 19* | 17* | 20 | -2 | 11* | . | 1 | 102 | 98 | 104 | 102 | 98
Cc1[nH]n(-c2ccccc2)c(=O)c1C=Nc1ccc(S(=O)(=O)N=C(N)N)cc1 | ? | 103 | 99 | . | 9 | 101 | . | . | . | . | . | . | .
COc1cccc(OC)c1C(=O)NC(=S)Nc1ccc2oc(=O)ccc2c1 | 102 | 101 | 103 | 10 | 12 | 100 | . | . | . | . | . | . | .
CC(=O)N1CC23C=CC(CC2CC12CCCCCC2)O3 (stereo not drawn) | 94 | 99 | 109 | 13 | 11 | 114 | . | . | . | . | . | . | .
CC(C)(C(=O)Nc1nccs1)c1ccccc1 | 156*[activator] | 137 | 139 | 13 | 12 | 147 | 137* | 3 | 103 | 109 | 104 | 106 | 107
O=C1CCCc2ccccc2N1Cc1ccc(F)cc1 | 170*[activator] | 111 | 103 | 14 | 40 | 104 | 111* | 0 | 102 | 104 | 107 | 104 | 95
Oc1ccc(CCC2CCCCN2Cc2nc(C3CC3)no2)cc1 (stereo not drawn) | 98 | 103 | 101 | 25 | 9 | 111 | . | . | . | . | . | . | .
CC(=O)Nc1ccc(OC(=O)c2cc3cc(Br)ccc3oc2=O)cc1 | 96 | 102 | 103 | 9 | 12 | 101 | . | . | . | . | . | . | .
Cn1c(CSCc2ccc(Cl)cc2)nnc1SCC(=O)Nc1nc2ccccc2s1 | . | . | . | 39 | . | . | . | -1 | 98 | 101 | 99 | 102 | 103
COc1ccc(OC)c(/C=C/C(=O)OCC(=O)c2c(N)n(C)c(=O)n(C)c2=O)c1 | 99 | 99 | 102 | 10 | 20 | 104 | . | . | . | . | . | . | .
Cn1c(-c2ccc(F)cc2)cnc1NCc1cc2c(cc1[N+](=O)[O-])OCO2 | 104 | 103 | 104 | 9 | 15 | 110 | . | . | . | . | . | . | .
O=C(CN1CCCCC1)NCCNc1ccc(C(F)(F)F)cc1[N+](=O)[O-] | 101 | 100 | 96 | 8 | 2 | 87 | . | . | . | . | . | . | .
NNC(=O)CN1CCN(c2ncc(C(F)(F)F)cc2Cl)CC1 | 100 | 101 | 102 | 12 | 23 | 102 | . | . | . | . | . | . | .
OCC(O)C(O)C(O)C(O)c1nc2ccccc2[nH]1 (stereo not drawn) | ? | 97 | 96 | 12 | 11 | 95 | . | . | . | . | . | . | .
COC(=O)c1c(-c2ccc(C(C)(C)C)cc2)csc1NC(=O)C1C2CCC(O2)C1C(=O)O (stereo not drawn) | 125 | 94 | 75 | 10 | 3 | 5.6* | 94* | 3 | 84 | 135*[activator] | 73* | 96 | 76
Cc1ccc(S(=O)(=O)N/N=C/c2cccc([N+](=O)[O-])c2)cc1 | 80 | 83 | 74 | 13 | 6 | -8.2* | 83* | 1 | 99 | 90 | 96 | 94 | 81
CCc1ccc(C2CC(=O)N(c3ccc(F)cc3)C3=C2C(=O)OC3)cc1 (stereo not drawn) | 105 | 104 | 104 | 20 | 10 | 103 | . | . | . | . | . | . | .
COc1ccc(OCCNS(=O)(=O)c2ccccc2)cc1 | 96 | 94 | 97 | 9 | 9 | 98 | . | . | . | . | . | . | .
CCCCOc1ccc(S(=O)(=O)Nc2cc(OC)ccc2OC)cc1 | . | . | . | 48 | . | . | . | -1 | 99 | 102 | 96 | 98 | 107
COc1ccc(-n2c(N)c(C(=O)Nc3c(C)n(C)n(-c4ccccc4)c3=O)c3nc4ccccc4nc32)cc1 | ? | 315*[activator] | 141*[activator] | . | 116* | 288*[activator] | . | 0 | 102 | 105 | 101 | 102 | 100
Cc1cccc(OCC(=O)N2CCCc3ccccc32)c1 | 101 | 100 | 100 | 12 | 11 | 105 | . | . | . | . | . | . | .
COC(=O)C1C(O)=C(C(C)=Nc2cccc3ccccc23)C(=O)CC1(C)C (stereo not drawn) | ? | 109 | 104 | . | 5 | 108 | . | . | . | . | . | . | .
CCCCNC(=O)c1ccc(N2CCC3(CC2)OCCO3)c([N+](=O)[O-])c1 | 93 | 94 | 78 | 9 | 9 | 21* | 94* | -2 | 93 | 91 | 93 | 92 | 91
C/C(=N\NC(=O)CSCc1ccc(Cl)cc1)c1ccc2c(c1)OCCO2 | 101 | 104 | 99 | 22 | 3 | 103 | . | . | . | . | . | . | .
Cn1ncc(Cl)c1C(=O)NC1C2CC3CC(C2)CC1C3 (stereo not drawn) | 98 | 97 | 101 | 11 | 20 | 108 | . | . | . | . | . | . | .
SMILES | RGS7-Gao | RGS4-Gao reg | RGS8-Gao reg | GSH fluor | Avidin bead fluor | RGS16-Gao HTS | RGS-Gao | Avidin counter | RGS8-Gao single | RGS7-Gao single | RGS16-Gao single | RGS4-Gao confirm | RGS19-Gao conf
CC(=Nc1ccccc1)Nc1ccccc1 | 125 | 144 | 159*[activator] | 38 | 2 | . | 144* | -1 | 101 | 100 | 103 | 105 | 123
Fc1ccc(-c2cc(C(F)(F)C(F)F)[nH]n2)cc1 | ? | 168*[activator] | 111 | . | 79* | 164 | . | 2 | 104 | 106 | 106 | 107 | 97
CC(=O)Nc1nonc1-c1nc2ccccc2n1CCC#N | 97 | 97 | 106 | 25 | 9 | 109 | . | . | . | . | . | . | .
Cc1ccc(C)c(Sc2ccc(NC(=O)CCl)cc2)c1 | 116 | 115 | 135 | 8 | 14 | 299*[activator] | 115* | . | . | . | . | . | .
N#C/C(=C\c1ccc(Cl)cc1)c1nc2ncccc2[nH]1 | 84 | 89 | 71 | 15 | 10 | -40* | 89* | . | . | . | . | . | .
Cc1ccc(C(c2sc3nc(C)nn3c2O)N2CCN(C(=O)c3ccco3)CC2)cc1 (stereo not drawn) | 100 | 97 | 76 | 14 | 4 | 23* | 97* | 0 | 99 | 96 | 99 | 99 | 90
Cc1ccc(-n2c(N)c(C(=O)N3CCOCC3)sc2=S)cc1 | 120 | 120 | 146*[activator] | 21 | 13 | 228 | 120* | . | . | . | . | . | .
